This is an account of results in PubChem BioAssay.

Active and inactive are the calls of the source. The rule behind the calls is not given here.

As usually defined, the inhibition is the drop in the measured response relative to a control, in per cent.

In the experiment the target is Pantothenate synthetase (Mycobacterium tuberculosis (strain ATCC 25618 / H37Rv)) (UniProt P9WIL5). The experiment in a line: Coupled enzyme confirmation of inhibitors against recombinant Mtb PanC (AID 375).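 Note: 0% = full reaction with vehicle and 100% = no enzyme background.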 To be noted: coupled enzyme assay; at 10 µM, hits give high values.
Pantothenate synthetase (Mycobacterium tuberculosis (strain ATCC 25618 / H37Rv)), sequence (P9WIL5 whole entry, looked up): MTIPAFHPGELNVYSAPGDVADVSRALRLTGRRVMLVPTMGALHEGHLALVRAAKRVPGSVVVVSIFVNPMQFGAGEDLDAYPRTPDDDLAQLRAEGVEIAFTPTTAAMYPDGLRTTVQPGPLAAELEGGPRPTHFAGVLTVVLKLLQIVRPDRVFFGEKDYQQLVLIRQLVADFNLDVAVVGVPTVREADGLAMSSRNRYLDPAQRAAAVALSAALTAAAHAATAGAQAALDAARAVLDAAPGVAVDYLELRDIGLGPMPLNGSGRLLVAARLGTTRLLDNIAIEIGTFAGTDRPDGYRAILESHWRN
Turning to `COc1ccccc1Cn1nnc2c(=O)[nH]c(C3CCN(C(=O)c4ccccc4Cl)CC3)nc21`, the inhibition is 0% (inactive).

`Cn1cccc1Cc1nnc(SCC(=O)Nc2ccc(F)cc2F)n1-c1ccc(F)cc1`: the inhibition was 4% (inactive).

Take `C=CCNc1nnc(SC2CC(=O)N(c3ccc(OC)cc3)C2=O)s1` (centres undefined): the inhibition was 0% (inactive).

In the case of `Nc1nc(Nc2cccc3ccccc23)nc(C2CCCC2=O)n1` (centres undefined), the inhibition was 5% (inactive).

Turning to `CC(=O)N1CCN(S(=O)(=O)c2cccc(C(=O)Nc3ccc4c(c3)CCC4)c2)CC1`, the inhibition was 0% (inactive).

As to `COc1cc(SC)ccc1C(=O)Nc1ccon1`, the inhibition was 0% (inactive).

For `CCOc1ccc(-n2cc(C(=O)Nc3cccc(C)n3)c3cc(OC)c(OC)cc3c2=O)cc1`, the inhibition was 1% (inactive).

With `O=C(O)C1C2CCC(O2)C1C(=O)Nc1cccc(F)c1` (centres undefined), the inhibition is 1% (inactive).

`Cc1nc2scc(-c3ccco3)c2c(=O)n1/N=C/N(C)C`: the inhibition is 0% (inactive).

In the case of `C1=Nc2c(NCc3ccccc3)ncnc2Oc2ccccc21`, the inhibition is 0% (inactive).

`CC(C)Cc1nnc(NS(=O)(=O)c2ccc(Cl)cc2)s1`: the inhibition was 0% (inactive).

As for `O=C(Nc1ccc(Cl)cc1C(=O)Nc1ccncc1)c1ccco1`, the inhibition is 4% (inactive).

As to `Cc1c(NC(=O)C(C)OC(=O)c2cc3c4ccccc4n(C)c3s2)c(=O)n(-c2ccccc2)n1C` (centres undefined), the inhibition is 0% (inactive).

Regarding `c1ccn2c(SCc3cn4ccsc4n3)nnc2c1`, the inhibition was 1% (inactive).

Regarding `COCCc1ccc(OCC(O)CNC(C)C)cc1` (centres undefined), the inhibition is 6% (inactive).

`COC(=O)C(C)Sc1nc2c(c(=O)n(C)c(=O)n2C)n1Cc1cccc(C)c1` (centres undefined): the inhibition is 2% (inactive).

Turning to `CCOC(=O)C(C(C)=O)c1nc(C)nc2c1nnn2Cc1ccccc1Cl` (centres undefined), the inhibition was 0% (inactive).

In the case of `CCOC(=O)C1CCN(CC(=O)Nc2c(C(=O)OC)[nH]c3ccc(Cl)cc23)CC1`, the inhibition was 5% (inactive).

In the case of `CC1(C)C2CCC1(CS(=O)(=O)NCc1ccc(C(=O)O)cc1)C(=O)C2` (centres undefined), the inhibition is 0% (inactive).

As to `COc1ccc(CC(=O)Nc2ccc(OC)c(NC(=O)c3ccco3)c2)cc1`, the inhibition was 7% (inactive).

For `Cc1nc(NS(=O)(=O)c2ccccc2)sc1NC(=O)OC(C)C`, the inhibition was 0% (inactive).

`CC1(C)Cc2noc(N)c2C(C)(C)N1OC(=O)c1cccs1`: the inhibition was 0% (inactive).

As for `CC(C)C(NC(=O)c1ccco1)C(=O)NCC(c1ccco1)N1CCCCC1` (centres undefined), the inhibition is 3% (inactive).

For `CC(=O)NCC(=O)N(Cc1ccco1)C1(C(=O)NC2CCCCC2)CCCCC1`, the inhibition was 0% (inactive).
